Assay outcomes: PubChem BioAssay, National Center for Advancing Translational Sciences (NCATS)
Compounds with a hit are over-represented: about 12% of the library has one in this group of screens.
AMA1-RON2 inh: inhibitors of Plasmodium falciparum AMA1-RON2 interaction | AlphaScreen AMA1-biotinylated RON2 peptide binding | Potency, µM (doses to about 58.2 µM), without a hit: at the top dose activity change, negative = inhibition, usual class: inhibitors | 360,000 tested, 0.2% active | AID 720542;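 also: potency is read from the fitted curve at half-maximal effect; 0% = vehicle wells and -100% = peptide control; nearly all actives have a fitted effect of over 45% in size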
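AMA1 (3D7) with his tag at 25 nM final met compounds first, then biotinylated RON2 peptide at 25 nM; detection used donor plus acceptor beads, 10 µg/mL apiece, read by AlphaScreen after 30 min at room temperature.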
Pf growth 48h: inhibits P. falciparum growth in the first generation, 48 h; P. falciparum luciferase growth in erythrocytes, 48 h; Potency, µM (series often up to 28.7 µM), for the others: at the top dose activity change, negative = inhibition, most hits filed as inhibitors; 310,000 tested, 5.9% active; AID 504832; also: potency is read from the fitted curve at half-maximal effect; % is scaled to controls: 0 for no effect and ±100 for the full control effect
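Compounds are pin-transferred into medium, infected erythrocytes (2% hematocrit, 0.1% parasitemia final) are added, and plates sit one parasite generation at 37 C in 5% CO2. Detection reagent is then added and luminescence measured.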
Pf growth 96h: P. falciparum growth inhibition at 96 hours. P. falciparum luciferase reporter growth, 96 h. Potency, µM (highest dose often 28.7 µM), for the others: top-dose activity change, negative = inhibition, hits mostly inhibitors. 320,000 tested, 6.9% active. AID 504834; also: potency is read from the fitted curve at half-maximal effect; % is scaled to controls: 0 for no effect and ±100 for the full control effect
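P. falciparum expressing integrated firefly luciferase, in erythrocytes at 2% hematocrit, 0.05% parasitemia, incubated with compounds 96 h at 37 C, 5% CO2. Growth inhibition read as loss of luminescence; two-generation exposure targets delayed-death apicoplast inhibitors.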
SARS PLpro yeast-1: inhibitors of SARS-CoV papain-like protease in yeast. 330,000 tested, 0.19% active. AID 485353. S. cerevisiae expressing SARS-CoV PLpro, growth rescue. Potency, µM (highest dose often 32.9 µM), inactives show top-dose activity, positive = growth rescue, actives largely listed as activators; calls by dose curve; also: potency is read from the fitted curve at half-maximal effect; 0% is about no effect; nearly all actives have a fitted effect of over 55% in size
NS1 function inh: influenza NS1 inhibition; Potency, µM (top dose mostly 46.1 µM), for inactives: top-dose activity, positive = more growth; 270,000 tested, 0.4% active; AID 2326; calls by dose curve; also: potency is read from the fitted curve at half-maximal effect; actives are rising curves; nearly all actives have a fitted effect of over 50% in size
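A cell-based growth assay was used: compounds that relieve NS1-induced slow growth of budding yeast raise OD600. Assay medium was yeast nitrogen base with ammonium sulphate and -URA supplement, pH 6.0, with 2% galactose.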
HCV inh: HCV inhibition. 340,000 tested, 3.4% active. AID 651820. Potency, µM (series often up to 41.8 µM), for inactives: at the top dose activity change, negative = inhibition, usual class: inhibitors. Huh7.5.1 HCVcc-Cre infection, luciferase reporter, 44 h; also: potency is read from the fitted curve at half-maximal effect; % is scaled to controls: 0 for no effect and ±100 for the full control effect
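Reporter virus HCVcc-Cre (~0.5 moi) infects cells exposed to compound; seeding density 1,000 cells/well with 4 h settling beforehand. Luminescence, 15 sec read, taken 44 h post-infection following a 15 min RT substrate incubation.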
SARS PLpro yeast-2: Rescues yeast growth by inhibiting SARS-CoV PLpro; shares compounds with SARS PLpro yeast-1; yeast expressing SARS-CoV PLpro, growth phenotype rescue; calls only; 1,000 tested, 19% active; AID 652038; call rule not given here
An asterisk follows results filed as active. Unless noted, calls follow the shape of the dose curve; as a rule, active = well fitted curve in the direction sought with a large enough effect; inconclusive = small, poorly fitted or top-dose-only effect, or another doubt; inactive = no such curve, though single readings can be large; an effect the other way counts as inactive or inconclusive.

Results for CC1(C(=O)NS(=O)(=O)c2ccc3c(c2)CCO3)CCN1C(=O)CCC1CCCC1 (stereo unspecified) ?
AMA1-RON2 inh: -3.2%

What do the screens show for `Cc1cc(C)n2nc(SCCCC(=O)c3ccc(F)cc3)nc2n1`?
AMA1-RON2 inh: 4.3%; Pf growth 48h: -26.2%; Pf growth 96h: inconclusive; SARS PLpro yeast-1: -0.8%; HCV inh: 0.5%

Results for CCNc1nc(SCCOc2ccc(Cl)cc2Cl)nc(N(C)C)n1 ?
AMA1-RON2 inh: 11.0%; Pf growth 48h: inconclusive; Pf growth 96h: inconclusive; SARS PLpro yeast-1: -0.3%; HCV inh: inconclusive

What do the screens show for `CCOC(=O)/C(C#N)=N/Nc1c(C)n(C)n(-c2ccccc2)c1=O`?
AMA1-RON2 inh: 126.8%; Pf growth 48h: -25.0%; Pf growth 96h: inconclusive; SARS PLpro yeast-1: -0.4%; HCV inh: 10.8%

How did CC(C)CC(=O)NN(C)c1nc(-c2ccccc2)nnc1C(F)(F)F do in these assays?
AMA1-RON2 inh: -16.2%; Pf growth 96h: inconclusive; SARS PLpro yeast-1: inconclusive; NS1 function inh: -8.5%; HCV inh: -8.4%; SARS PLpro yeast-2: inactive

What do the screens show for `CC(C)N1CCN(Cc2cn[nH]c2C2CCCCC2)CC1CCO` (stereo unspecified)?
AMA1-RON2 inh: -7.9%; Pf growth 48h: -0.3%; Pf growth 96h: -0.7%; SARS PLpro yeast-1: 0.1%; NS1 function inh: -1.2%; HCV inh: 8.2%

What do the screens show for `CC1=C(C(=O)OCc2ccccc2)C(c2ccccc2[N+](=O)[O-])NC(=O)N1C` (stereo unspecified)?
AMA1-RON2 inh: -11.5%; Pf growth 48h: -17.3%; Pf growth 96h: 4.8%; SARS PLpro yeast-1: -0.8%; NS1 function inh: 14.9%; HCV inh: -24.8%

What do the screens show for `CC(=Nc1ccccc1)C1=C(O)COC1=O`?
AMA1-RON2 inh: 4.6%; Pf growth 96h: -5.2%; SARS PLpro yeast-1: inconclusive; NS1 function inh: 5.8%; HCV inh: 6.7%; SARS PLpro yeast-2: inactive

How did O=C(CN1C(=O)NC2(CCCC2)C1=O)NCCc1ccc(F)cc1 do in these assays?
AMA1-RON2 inh: -1.0%; SARS PLpro yeast-1: 3.7%; HCV inh: -13.5%

Results for Cc1ccccc1C(=O)/C(C#N)=N/Nc1c(C)n(C)n(-c2ccccc2)c1=O ?
AMA1-RON2 inh: -2.0%; Pf growth 48h: 1.65µM*; Pf growth 96h: 12.4%; SARS PLpro yeast-1: 20µM*; NS1 function inh: -1.1%; HCV inh: inconclusive; SARS PLpro yeast-2: inactive

How did COc1ccc(C2CC(c3ccccc3)n3nnnc3N2)cc1 (stereo unspecified) do in these assays?
AMA1-RON2 inh: -24.0%; Pf growth 96h: -32.9%; SARS PLpro yeast-1: -4.8%; NS1 function inh: -2.2%; HCV inh: 6.0%

What do the screens show for `CC(C)n1cnnc1SCC(=O)NC(=O)c1ccccc1`?
AMA1-RON2 inh: 1.1%; Pf growth 48h: 7.0%; Pf growth 96h: 12.1%; SARS PLpro yeast-1: inconclusive; HCV inh: 8.7%; SARS PLpro yeast-2: inactive

What do the screens show for `Cc1c(C)n(CC(O)CN2CCCCC2)c2ccccc12` (stereo unspecified)?
AMA1-RON2 inh: -27.0%; Pf growth 48h: 2.4%; Pf growth 96h: 216.8%; SARS PLpro yeast-1: 1.9%; NS1 function inh: 4.8%; HCV inh: inconclusive

How did Cc1cc(C(=O)N/N=C/c2cc(N=Nc3ccccc3)ccc2O)n[nH]1 do in these assays?
AMA1-RON2 inh: -19.4%; Pf growth 48h: inconclusive; Pf growth 96h: inconclusive; SARS PLpro yeast-1: 7.94µM*; NS1 function inh: -3.5%; HCV inh: 22.4µM*; SARS PLpro yeast-2: inactive

How did Cc1ccc(C)c(N2C(=O)CC(Cc3ccc(Cl)cc3)C2=O)c1 (stereo unspecified) do in these assays?
AMA1-RON2 inh: -4.8%; Pf growth 48h: 18.5%; Pf growth 96h: inconclusive; SARS PLpro yeast-1: -8.9%; NS1 function inh: 5.8%; HCV inh: -24.3%

Results for N#C/C(=C\C=C\c1ccccc1[N+](=O)[O-])C(=O)NC1CCCCC1 ?
AMA1-RON2 inh: -9.7%; Pf growth 48h: inconclusive; Pf growth 96h: inconclusive; SARS PLpro yeast-1: inconclusive; HCV inh: inconclusive; SARS PLpro yeast-2: inactive

How did O=C(O)c1ccccc1C(=O)N1N=C(c2ccccc2)CC1c1ccccc1O (stereo unspecified) do in these assays?
AMA1-RON2 inh: 73.9%; Pf growth 48h: -16.9%; Pf growth 96h: inconclusive; SARS PLpro yeast-1: 3.5%; NS1 function inh: inconclusive; HCV inh: 21.9%

Results for CC(=O)N1CCN(S(=O)(=O)c2ccc3c(c2)CCC(=O)N3)CC1 ?
AMA1-RON2 inh: 3.8%; Pf growth 48h: 26.8%; Pf growth 96h: 98.2%; SARS PLpro yeast-1: 14.1%; HCV inh: 9.7%

Results for CCC1(c2ccccc2)NC(=S)N(c2cccc(C)c2C)N1 (stereo unspecified) ?
AMA1-RON2 inh: 83.5%; Pf growth 48h: -11.2%; Pf growth 96h: -0.5%; SARS PLpro yeast-1: 3.16µM*; NS1 function inh: 6.1%; HCV inh: 15.4%; SARS PLpro yeast-2: inconclusive

Results for COc1ccc(CCNC(=O)C(=O)NCC2OCCN2S(=O)(=O)c2ccccc2)cc1OC (stereo unspecified) ?
AMA1-RON2 inh: -1.5%; Pf growth 48h: -4.8%; Pf growth 96h: inconclusive; SARS PLpro yeast-1: 11.2µM*; NS1 function inh: 5.1%; HCV inh: -10.9%; SARS PLpro yeast-2: inactive

How did CC(/C=C/c1ccccc1)=N\NC(N)=S do in these assays?
AMA1-RON2 inh: 20.7%; Pf growth 48h: 10.4µM*; Pf growth 96h: inconclusive; SARS PLpro yeast-1: 12.6µM*; NS1 function inh: -48.1%; HCV inh: 15.8µM*; SARS PLpro yeast-2: active

Results for O=[N+]([O-])c1cccc(S(=O)(=O)c2ccc(NCCO)c([N+](=O)[O-])c2)c1 ?
AMA1-RON2 inh: 8.4%; Pf growth 48h: inconclusive; Pf growth 96h: 41.8%; SARS PLpro yeast-1: -1.4%; HCV inh: 5.1%

What do the screens show for `O=C(N/N=C/c1sc2ccccc2c1O)c1cccc2ccccc12`?
AMA1-RON2 inh: 27.0%; Pf growth 48h: inconclusive; Pf growth 96h: -119.6%; SARS PLpro yeast-1: 2.82µM*; NS1 function inh: 9.3%; HCV inh: 1.78µM*; SARS PLpro yeast-2: inactive
